Results on 94 compounds are retold here after PubChem BioAssay AID1850 (Southern Research Specialized Biocontainment Screening …, 2009).

Each structure is given as a SMILES string. In all, about 310,000 compounds went through this assay and about 1,000 (0.32%) were called active. A selection follows. Results with a measured potency or affinity are listed apart. A number with no mark means an inactive call. How the calls were made is not given here.

A short description of this assay: Inhibition of PhoP regulon, Salmonella typhi GFP reporter cells, confirmation, 4 h (AID 1850).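 Further: 0% = induced wells with vehicle and 100% = uninduced wells.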 The settings on record: Salmonella Typhi PhoP-promoter GFP reporter, fluorescence, at 50 µM, active compounds read high.
`COc1cc(/C=N/NC(=O)c2ccc(C)nc2)cc([N+](=O)[O-])c1O`: the inhibition (in general, the change of the read-out against control, counted positive when it falls) is 2.56%. As for `COc1cc([N+](=O)[O-])cc(/C=N/NC(=O)c2ccc(C)nc2)c1O`, the figure is 18.7%; as for `O=C(N/N=C/c1cccc([N+](=O)[O-])c1O)C(O)(c1ccccc1)c1ccccc1`, 2.48%; as for `COc1cc([N+](=O)[O-])cc(/C=N/NC(=O)c2cncc(Br)c2)c1O`, 12.7%.

`COc1cc([N+](=O)[O-])cc(/C=N/NC(=O)c2cc(C)nc3ccccc23)c1O`: the inhibition is 21.1%. As for `O=C(N/N=C/c1cc([N+](=O)[O-])ccc1O)Nc1ccccc1`, the figure is 17.7%; as for `O=C(N/N=C/c1ccc(O)c([N+](=O)[O-])c1)C(O)(c1ccccc1)c1ccccc1`, 4.8%; as for `COc1cc(/C=N/NC(=O)c2cccnc2)ccc1OC(=O)c1ccc([N+](=O)[O-])cc1`, 5.86%. As for `CCc1ccc(NC(=S)N(CCCN2CCN(C)CC2)Cc2cccs2)cc1`, the figure is 0.49%.

Take `Cc1nnc(SCC(=O)c2c(N)n(Cc3ccccc3)c(=O)n(C)c2=O)n1C`: the inhibition is -13.4%. As for `CC(=O)N(c1ccccc1C)S(=O)(=O)c1ccc(Cl)cc1`, the figure is -12.6%; as for `O=C(Nc1ccccc1)c1ccc(=O)n(Cc2ccc(F)c(F)c2)c1`, -6.26%. The same measure for `CCOC(=O)N1CCc2c(sc3c2c(=O)n(Cc2ccccc2)c(=O)n3Cc2ccc(C)cc2)C1`: -2.36%; for `CSc1ccccc1C(=O)C1CCCN(C(=O)c2csnn2)C1` (centres undefined): -11.4%.

For the compound `COc1ccc(C(=O)NC2CC2)cc1OC1CCN(Cc2ccc(F)cc2Cl)CC1`, the inhibition is -3.14%. As for `CC(O)(C#CCN1CCCC1)c1ccccc1` (centres undefined), the figure is -6.56%. As for `CCOC(=O)Cc1csc(NC(=O)c2sc3nc4ccc(C)cc4cc3c2N)n1`, the figure is -5.8%; as for `Cn1c(-c2ccc3c(c2)OCO3)cnc1NCc1cccc(Cl)c1`, 2.65%; as for `Cc1ccc(CNc2ncc(-c3ccc4c(c3)OCO4)n2C)cc1`, -2.15%. On to `Cc1ccccc1Nc1nnc(SCC(=O)N(C)C2CCS(=O)(=O)C2)s1` (centres undefined), for which the inhibition was -26.7%. The same measure for `Cc1cccc(NC(=O)C2CCCN(S(=O)(=O)c3cccc4nsnc34)C2)c1` (centres undefined): 11%; for `COc1ccc(NC(=O)C2CCCN(C(=O)Nc3ccc(OC)cc3)C2)cc1` (centres undefined): 13.2%.

On to `Cc1ccc(S(=O)(=O)NNC(=O)C(=O)NNc2ccccn2)cc1`, for which the inhibition was 1.07%. For `O=C(NNc1ccccn1)C(=O)NNS(=O)(=O)c1ccc(F)cc1`, the inhibition was -7.54%. As for `CCOc1ccc2c(c1)OC(c1ccc(C)cc1)(C(F)(F)F)NC2=O` (centres undefined), the figure is 2.02%; as for `COC(=O)c1c(NC(=O)CSc2nnc(Cn3nnc4ccccc43)n2C)sc(C)c1C`, 8.24%; as for `Cc1sc2nc(CSc3nc4ccccc4s3)[nH]c(=O)c2c1C`, -8.83%.

In the case of `COc1ccc(NS(=O)(=O)c2cc(OC)ccc2OC)cc1`, the inhibition is -1.85%. The same measure for `CC(=O)NC1Sc2ccccc2N=C1c1ccccc1` (centres undefined): -15.8%.

Turning to `Fc1ccccc1C1CC(c2ccco2)=Nc2ccccc2S1` (centres undefined), the inhibition is 9.62%. The same measure for `Cc1ccc(Cl)cc1N(CC(=O)N1CCCCCC1)S(C)(=O)=O`: -3.02%. Turning to `CC(C)COCc1ccc(O)c2ncccc12`, the inhibition is 1.72%.

Take `O=[N+]([O-])c1cc(CN2CCN(c3ccccc3)CC2)c(O)c2ncccc12`: the inhibition was 4.63%.

As for `O=S(=O)(c1ccc(Cl)cc1)N1CCN(Cc2ccc(O)c3ncccc23)CC1`, the inhibition is -17.9%. The same measure for `CCOc1cccc(CN2CCN(c3cccc(C(F)(F)F)c3)CC2)c1O`: -5.55%; for `c1ccc(N2CCN(Cc3ccnc4ccccc34)CC2)cc1`: -4.89%. With `CCCOCc1ccc(O)c2ncccc12`, the inhibition is 16.8%.

Consider `Oc1ccc(CN2CCCCC2)c2cccnc12`, for which the inhibition was -7.91%. The same measure for `Oc1ccc2ccccc2c1CN1CCN(c2ccccc2)CC1`: 2.7%.

As for `O=C(N/C(=C/c1ccco1)C(=O)N1CCOCC1)c1ccccc1Br`, the inhibition was 7.88%. Turning to `O=C(NC1CCCCC1)C(c1ccncc1)N(Cc1ccc(F)cc1)C(=O)c1ccccn1` (centres undefined), the inhibition is -1.84%. The same measure for `CN(C)CC(O)COc1cc2ccccc2cc1C(=O)N1CCCCC1` (centres undefined): 9.49%; for `CCCCCCCC(=O)Nc1ccc(S(=O)(=O)Nc2nccs2)cc1`: -7.23%. The same measure for `O=C1CSC(c2cccc([N+](=O)[O-])c2)N1CCN1CCCCC1` (centres undefined): -7.55%; for `CC(=O)c1c(N2CCOCC2)nc(=S)n(-c2ccc([N+](=O)[O-])cc2)c1C`: 3.58%. For `Cc1cc(/C([O-])=C(/C(=S)Nc2ccc(F)cc2)[n+]2ccccc2)c(C)n1Cc1ccccc1Cl`, the inhibition was -18.8%. The same measure for `OCCN1CCN(c2ncnc3scc(-c4ccc(F)cc4)c23)CC1`: 4.62%; for `COc1ccccc1N1CCN(Cc2cc(Br)c(O)c3ncccc23)CC1`: 3.41%. Turning to `Oc1ccc(CN2CCc3ccccc3C2)c2cccnc12`, the inhibition was -5.43%. `OCc1ccc(O)c2ncccc12`: the inhibition was 0.16%. The same measure for `COc1ccccc1N1CCN(Cc2ccc(OC)c(OC)c2OC)CC1`: 5.73%; for `COCCn1cnc2c1c(=O)n(CC(=O)OCC(=O)NCCCc1ccccc1)c(=O)n2Cc1ccccc1`: 5.65%; for `Cc1nc2cc(NC(=O)c3ccc(S(=O)(=O)N(C)c4ccccc4)cc3)ccc2o1`: -24.8%. For `CC(C)NC(=O)CCCc1ccccc1`, the inhibition is -2.72%. As for `CC[n+]1c(/C=C(\C)SC)sc2ccccc21`, the figure is 8.28%.

For the compound `CCN1/C(=C/C=C/C=C/C=C/c2sc3ccccc3[n+]2CC)Sc2ccccc21`, the inhibition is 5.61%. The same measure for `CN(C)c1ccc(/C=C/C=C/c2sc3ccccc3[n+]2C)cc1`: 14.1%; for `CC[n+]1c(/C=C/Nc2ccccc2)sc2ccccc21`: 11.1%.

Turning to `CC[n+]1c(/C=C/C=C/N(C(C)=O)c2ccccc2)sc2ccccc21`, the inhibition was -299%. As for `CC[n+]1c(/C=C(/C)SC)sc2ccccc21`, the figure is -5.74%.

Consider `COc1ccc(/C=C/C2=CCN(Cc3ccc(OC)cc3)CC2)cc1`, for which the inhibition is 5.66%. The same measure for `COc1ccc(CN2CC(C(N)=O)Oc3ccccc32)cc1F` (centres undefined): -14.6%; for `Cc1ccccc1C(=O)Nc1c(C(=O)N2CCCC2)cnn1-c1ccccc1`: -11.9%; for `CN(C)S(=O)(=O)c1ccc(NC(=O)COC(=O)CC2CC3CCC2C3)cc1` (centres undefined): -11.3%. As for `Cc1ccc(C)n1-c1ccccc1N`, the figure is 7.67%; as for `C/C(CC(=O)NC1C2CC3CC(C2)CC1C3)=N\NC(=O)Cc1cccs1` (centres undefined), 5.86%; as for `CC(=O)c1coc2c1cc(O)c1ccccc12`, -10.2%. As for `CC(=O)Oc1c(C)cc(O)c2ccccc12`, the figure is -6.69%. For the compound `COc1ccc2[nH]cc(C(=O)CN3CCCC(C)(C)C3)c2c1`, the inhibition is 12.1%.

Regarding `CCOC(=O)CCNC(=O)Nc1ccc2nc(C)n(Cc3ccccc3Cl)c(=O)c2c1`, the inhibition was 12%. The same measure for `CC(=O)N(Cc1cc2cc(C)c(C)cc2n2nnnc12)CC1COCCO1` (centres undefined): -4%; for `CC(C)N(Cc1nc(-c2ccccc2)no1)C(=O)c1ccc2c(c1)OCO2`: 1.2%. With `COc1ccc(CCC(=O)NCCOc2ccc(Cl)cc2)cc1`, the inhibition was -4.36%.

`COc1ccc(NC(=O)CSc2nc3c(c(-c4cccs4)c2C#N)CN(C)CC3)cc1OC`: the inhibition was 0.71%.

For `CN1CCc2nc(SCC(=O)Nc3ccc(OC(F)(F)F)cc3)c(C#N)c(-c3cccs3)c2C1`, the inhibition is -3.5%. The same measure for `COc1ccccc1Nc1ccc([N+](=O)[O-])cc1N`: 2.25%; for `CC1CC(C)CN(S(=O)(=O)c2ccc3c(c2)CC(C)N3C(=O)C2CC2)C1` (centres undefined): -20.4%. As for `CCc1ccc(-c2cc(C)no2)cc1S(=O)(=O)N1CCN(c2ccc(OC)cc2)CC1`, the figure is -6.02%; as for `O=[N+]([O-])c1cccc2c(N3CCOCC3)ccnc12`, -0.36%; as for `O=[N+]([O-])c1ccc(N2CCCC2)c2ncccc12`, -3.29%. As for `Cc1cc(C)cc(OCC(=O)Nc2cccc(-c3nnc(-c4ccco4)o3)c2)c1`, the figure is 3.78%; as for `CCCCNC(=O)O[C@@H]1C[C@H]2CCC(=O)N3CC[C@@H](C1)[C@@H]23`, 4.97%. With `CCC(C)c1ccc(NC(=O)c2[nH]c(C)c(C(C)=O)c2C)cc1` (centres undefined), the inhibition is -9.52%. As for `Cc1ccc(O)c(C=Nc2ccc3[nH]ncc3c2)c1`, the figure is -7.82%; as for `COc1ccc(C=Nc2ccc3[nH]ncc3c2)c(O)c1`, 0.93%; as for `CC1=C(C#N)C(c2cccnc2)C2=C(N1)c1ccccc1C2=O` (centres undefined), 1.42%. The same measure for `Cc1ccc(Nc2ccc(NCc3ccccc3)nn2)cc1C`: -4.54%.

As for `Cc1cccc(Nc2ccc(NCc3ccccc3)nn2)c1`, the inhibition is 5.48%.

For the compound `O=C(O)/C=C/C(=O)N1CCN(c2ccc(F)cc2)CC1`, the inhibition is 2.57%.

Regarding `Cc1c(Cc2ccccc2)c(=O)oc2cc(OCC(=O)N[C@@H](Cc3ccccc3)C(=O)O)ccc12`, the inhibition is 1.41%. For the compound `C#CCOCCOCCOCCNc1nc(N2CCN(C(=O)[C@H](Cc3cc4ccccc4[nH]3)n3cc(C(N)CC(C)C)nn3)CC2)nc(N2CCN(C(=O)[C@H](CCC(=O)O)n3cc(C(N)[C@H](C)CC)nn3)CC2)n1` (some centres undefined), the inhibition was -6.17%. As to `C#CCOCCOCCOCCNc1nc(N2CCN(C(=O)[C@H](CCC(=O)O)n3cc(C(N)CC(C)C)nn3)CC2)nc(N2CCN(C(=O)[C@H](Cc3cc4ccccc4[nH]3)n3cc(C(N)CC(C)C)nn3)CC2)n1` (some centres undefined), the inhibition was -7.76%. As for `C#CCOCCOCCOCCNc1nc(N2CCN(C(=O)C(Cc3cc4ccccc4[nH]3)n3cc(C(N)C(C)CC)nn3)CC2)nc(N2CCN(C(=O)C(Cc3cc4ccccc4[nH]3)n3cc(C(N)C(C)CC)nn3)CC2)n1` (centres undefined), the figure is 37.5%. The same measure for `C#CCOCCOCCOCCNc1nc(N2CCOCC2)nc(N2CCN(C(=O)[C@H](Cc3cc4ccccc4[nH]3)n3cc([C@@H](N)CC(C)C)nn3)CC2)n1`: 7.58%.
